Only a selection was taken, and hits are over-represented in it overall.
LmPK inhibitor: blocks Leishmania mexicana pyruvate kinase activity | purified LmPK, Kinase-Glo ATP luminescence, 1 h | Potency, µM (highest dose often 57.5 µM), for the others: at the top dose activity change, negative = inhibition, actives largely listed as inhibitors | hit rate 0.37% among 290,000 | AID 1721; also: potency is read from the fitted curve at half-maximal effect; % is scaled to controls: 0 for no effect and ±100 for the full control effect
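In 50 mM imidazole pH 7.2 with 7 mM MgCl2, LmPK (0.1 nM) turned over PEP (0.5 mM) and ADP (0.1 mM) for 1 h at room temperature. Luciferase read-out of ATP.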
TbPYK inhibitor: blocks Trypanosoma brucei pyruvate kinase; Q57TT1; TbPYK enzyme, Kinase-Glo Plus ATP luminescence, 45 min; Potency, µM (series often up to 76.8 µM), for the others: at the top dose activity, negative = inhibition, most hits filed as inhibitors; hit rate 0.12% among 410,000; also: potency is read from the fitted curve at half-maximal effect; % is scaled to controls: 0 for no effect and ±100 for the full control effect; nearly all actives have a fitted effect of over 50% in size
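Enzyme and substrate buffer are dispensed first and compound is pin-transferred. ADP at 130 uM final then starts the reaction, which runs 45 min at room temperature. Detection reagent is added for 10 min before luminescence is imaged.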
RE007 growth inh: less growth of the S. pombe RE007 Vpr strain; S. pombe RE007 Vpr strain, BacTiter-Glo ATP luminescence, 24 h; Potency, µM (top dose mostly 92.2 µM), for the others: at the top dose activity change, negative = less growth, most hits filed as inhibitors; hit rate 0.21% among 360,000; active = well fitted falling curve with a large enough effect; inconclusive = small, poorly fitted or top-dose-only effect; inactive = no such curve, though single readings can be large or run the other way; also: potency is read from the fitted curve at half-maximal effect; % is scaled to controls: 0 for no effect and ±100 for the full control effect; nearly all actives have a fitted effect of over 50% in size
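Fission yeast RE007 carrying one integrated HIV-1 vpr copy, seeded at OD 0.01 in PMG+AL medium with 23 nL pinned compound. Grown 24 h at 30 degrees; viability read by BacTiter-Glo luminescence after 5 min.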
Cycloheximide cs: affects cycloheximide protein synthesis inhibition readout, counter-screen. AID 2314. max response, %. cell reporter, cycloheximide protein synthesis inhibition counterscreen. hit rate 12% among 300,000; in the data active = max response mostly above about 13%, no sharp cut-off; inactive = mostly below about 14%; also: read at 38.3 µM for the half of the compounds with a filed dose; 0% is about no effect
Shiga inhibitor: inhibitors of Shiga toxin in Vero cells. Vero cells, Shiga toxin protein synthesis inhibition reporter. hit rate 9.2% among 290,000. inhibition, % at 38.7 µM. AID 2315; in the data active = inhibition mostly above about 28%, no sharp cut-off; inactive = mostly below about 43%; also: 0% is about no effect
FBPA Giardia inh: blocks Giardia fructose-bisphosphate aldolase activity | Potency, µM (highest dose often 59.6 µM), inactives show at the top dose activity, negative = inhibition, actives largely listed as inhibitors | purified Giardia FBPA | hit rate 0.71% among 290,000 | A8B2U2; also: potency is read from the fitted curve at half-maximal effect; % is scaled to controls: 0 for no effect and ±100 for the full control effect; nearly all actives have a fitted effect of over 55% in size
Target sequence (A8B2U2 whole entry, looked up): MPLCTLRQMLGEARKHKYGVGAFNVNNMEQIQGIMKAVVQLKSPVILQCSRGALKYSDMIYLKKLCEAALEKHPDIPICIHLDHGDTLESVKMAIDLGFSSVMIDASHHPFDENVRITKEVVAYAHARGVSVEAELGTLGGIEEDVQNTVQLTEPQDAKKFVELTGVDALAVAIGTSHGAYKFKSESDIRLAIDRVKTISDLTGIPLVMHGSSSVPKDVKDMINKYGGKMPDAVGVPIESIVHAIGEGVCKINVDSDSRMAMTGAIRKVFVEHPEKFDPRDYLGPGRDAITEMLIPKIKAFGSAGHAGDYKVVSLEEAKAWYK
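Giardia FBPA (40 nM reagent) was preincubated 10 min at RT with compound (up to 57.5 uM final), then substrate plus GAPDH/TPI/NAD/arsenate coupling system with diaphorase/resazurin was added; resorufin fluorescence (525/598 nm) was read after 20 min.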
* marks the source's active call; other numbers are inactive results; ? = inconclusive; / = no result shown; [ ] = remark or other dose. Unless noted, calls follow the shape of the dose curve; as a rule, active = well fitted curve in the direction sought with a large enough effect; inconclusive = small, poorly fitted or top-dose-only effect, or another doubt; inactive = no such curve, though single readings can be large; an effect the other way counts as inactive or inconclusive.

SMILES	LmPK inhibitor	TbPYK inhibitor	RE007 growth inh	Cycloheximide cs	Shiga inhibitor	FBPA Giardia inh
O=C(Nc1nc(-c2ccc(Cl)s2)cs1)c1cccs1	-3%	-9%	?	30*	98*	-13%
COc1ccc(NC(=O)CC2C(=O)N(c3ccc(OC)cc3)C(=S)N2NC(=O)c2cccc(F)c2)cc1 (configuration not stated)	2%	-5%	-26%	3	18	-3%
COC(=O)Cc1ccc(NC(=O)c2ccc(NC(=O)c3ccco3)cc2)cc1	0%	0%	-9%	8	25	0%
COCCCNC(=O)/C(C#N)=C1\N=C(NC(=O)c2cccs2)c2ccccc21	6%	-6%	-12%	18*	6	-11%
COc1cc(/C=N/N=C2/NC(=O)C(Cc3ccccc3)S2)ccc1O (configuration not stated)	-3%	13%	-8%	33*	99*	1%
Cc1cc2oc(=O)cc(CN3CCC(C)CC3)c2cc1C	0%	-3%	1%	20*	24	-2%
COc1cc(OC)cc(C(=O)NNC(=O)C2CCCC2)c1	1%	5%	-1%	3	-8	1%
CCOc1ccc(N/C(=N/c2nc(C)cc(C)n2)NC(C)=O)cc1	-1%	-21%	-6%	3	14	2%
O=C(c1ccc2c(c1)OCO2)N1CCN(c2ccccc2F)CC1	6%	2%	3%	22*	29	7%
CC1CCN(c2ccc(C(=O)NCCc3ccccc3)cn2)CC1	1%	0%	5%	27*	99*	-1%
Clc1ccc(-c2cc(CSc3ccccc3)on2)cc1	3%	-1%	-15%	51*	132*	-1%
CCOc1ccccc1C(=O)Nc1cccc2ccc(C)nc12	/	4%	/	/	/	/
Cc1cc(/C=N/NC(=O)c2cccs2)c(C)n1-c1ccccc1	0%	0%	-9%	26*	11*	-13%
O=C(Cn1c(=O)n(-c2ccccc2)c(=O)c2c3c(sc21)CCC3)c1ccc(Br)cc1	/	-3%	/	/	/	/
Cc1ccccc1NC(=O)/C(C#N)=C/c1ccc(-c2ccc(Cl)c(C(=O)O)c2)o1	6%	4%	1%	12*	15	14%
Cc1cc(C)c(S(=O)(=O)Nc2ccc(-c3ccc(N4CCCCCC4)nn3)cc2)c(C)c1	/	0%	/	/	/	/
CN1CCN(C(=O)C2CC(c3c(F)cccc3Cl)=NO2)CC1 (configuration not stated)	2%	-9%	-5%	10*	15	7%
O=C(NCc1nc(-c2ccc(C(F)(F)F)cc2)no1)Nc1cc(Cl)cc(Cl)c1	5%	-6%	10%	-3	36	-7%
CCCn1c(CCC(=O)Nc2cccc(C)c2C)nc2cccnc21	/	-1%	/	/	/	/
Cc1nnc(C)n1/N=C/c1ccc(-c2ccccc2Cl)o1	0%	0%	-7%	0	2	-2%
O=C(N/N=C/c1ccncc1)c1ccc(OCc2ccccc2)cc1	0%	3%	2%	1	25	2%
O=C(Nc1cnc2sccn2c1=O)c1ccc(Cl)cc1Cl	-2%	-2%	12%	38*	120*	2%
CCn1c(C(=O)NC2CCC(C)CC2)cc2sccc21 (configuration not stated)	0%	6%	2%	38*	73*	-16%
Cc1ccc(CN2CCCn3nc(C(=O)NCc4ccc(OC(C)C)cc4)cc3C2=O)cc1	/	1%	/	/	/	/
COc1ccc(S(=O)(=O)NC(=O)C2(C)CCN2C(=O)Cc2ccc(C(C)(C)C)cc2)cc1 (configuration not stated)	/	-5%	1%	/	/	/
NC(=O)/C=C\C(=O)Nc1cccc(C(F)(F)F)c1	-2%	-3%	18µM*	13	16	4%
O=C(CSc1nc2ccc(Cl)cc2[nH]1)NCCc1ccc(Cl)cc1	2%	27%	7%	37*	-13	-19%

Assay outcomes: PubChem, National Center for Advancing Translational Sciences (NCATS)
